# Assay results as given in PubChem BioAssay (Tox21).
# Inconclusive results are not listed. Unmarked numbers belong to inactive results. The call rests on the fitted dose curve; in most records, active means well fitted cell-killing curve with a large enough effect in the repeat runs (not every such curve was filed as active); inconclusive means weak or mixed curves, or effect the other way; inactive means no such curve, though single readings can be large or run the other way. Where a SMILES comes first, the peptide text is derived from it.
# Test: qHTS assay to identify small molecule antagonists of the farnesoid-X-receptor (FXR) signaling pathway - cell viability counter screen (AID 743221); further: nearly all actives have a fitted effect of over 50% in size
# Conditions: FXR-bla HEK293T viability, CellTiter-Glo luminescence, 16 h; series mostly up to 62.6 µM; activity change, negative = cytotoxicity: at the top concentration
# Description: National Center for Advancing Translational Sciences [NCATS]
# NIH Chemical Genomics Center [NCGC]
# U.S. Environmental Protection Agency [EPA]
# National Institutes of Environmental Health Sciences [NIEHS]
# National Toxicology Program [NTP]
# U.S. Food and Drug Administration [FDA]
# The farnesoid-X-receptor (FXR), a nuclear hormone receptor, is highly expressed in liver, intestine, kidney and adrenal cortex. Natural ligands of FXR are the bile acids (Cholic acid, Chenodeoxy cholic acid etc). FXR is an important regulator of diverse metabolic pathways, including the bile acid homeostasis, lipid and glucose metabolisms. FXR regulates the expression of target genes by binding either as a monomer or as a heterodimer with the retinoid X receptor (RXR). Numerous studies have reported that FXR exerts protective function during cholestasis, diabetes, liver regeneration, and cancer. To identify compounds that inhibit FXR signaling, GeneBLAzer FXR-UAS-bla HEK 293T cell line (Invitrogen, Carlsbad, CA) containing a beta-lactamase reporter gene under the control of a UAS response element was used to screen the Tox21 10K compound library. The cytotoxicity of the Tox21 compound library against the FXR-bla cell line was tested in parallel by measuring the cell viability using CellTiter-Glo assay in the same wells.
# Tox21 Assay Protocol Summary:
# FXR-bla cells were dispensed at 5000 cells/5uL/well in 1536-well black wall/clear bottom plates using a Multidrop Combi (Thermo Fisher Scientific, Waltham, MA) dispenser. After the assay plates were incubated at 37 C and 5% CO2 for 5 h, 23 nL of compounds dissolved in DMSO, positive controls or DMSO only was transferred to the assay plate by a Pintool station (Kalypsys, San Diego, CA), followed by addition of 1 uL Chenodeoxycholic acid (50 uM, final concentration in the wells). The assay plates were incubated at 37C for 16 h. After 1 uL of LiveBLAzerTM B/G FRET substrate was added using a Bioraptr Flying Reagent Dispenser (FRD) workstation (Beckman Coulter, Indianapolis, IN), the plates were incubated at room temperature for 2 h, and fluorescence intensity was measured by an Envision plate reader (PerkinElmer, Shelton, CT). For cell viability readout that measures cytotoxicity, 4uL/well of CellTiter-Glo reagent was added into the assay plates using a Bioraptr FRD. After 30 min incubation at room temperature, the luminescence intensity in the plates was measured using a ViewLux plate reader (PerkinElmer).
# On the % scale 0 is the no-effect control and ±100 the full control effect.
row,Compound,"activity change, negative = cytotoxicity"
1,C=CCN1C[C@H](C(=O)N(CCCN(C)C)C(=O)NCC)C[C@@H]2c3cccc4[nH]cc(c34)C[C@H]21,-16%
2,N[C@@H](Cc1ccc(O)cc1)C(=O)O,-1.49% [at 13.2 µM]
3,Cc1ncc([N+](=O)[O-])n1CC(C)O (stereo not given),5.45%
4,COc1cc(/C=C/C(N)=O)cc(OC)c1OC,11%
5,O=NN(CCCl)C(=O)NC1CCCCC1,1.43%
6,ONc1ccccc1,10.7% [at 81.1 µM]
7,CCOC(CN1CCN(CC(C)C(=O)c2ccccc2)CC1)c1ccccc1 (stereo not given),19.2% [at 29.1 µM]
8,c1ccc2cnccc2c1,-10.4%
9,COP(=O)(O)OP(=O)(O)OC,2.15%
10,C#CCN[C@@H]1CCc2ccccc21,1.55%
11,CC(=O)O[C@@H]1CC2CCC1(C)C2(C)C (stereo not given in full),12.8%
12,C/C(CC(C)C)=N\O,-1.24%
13,CC(C)C[C@@H]1[C@H](c2ccccc2)OC(=O)N1CCCN1CCCCCC1,-2.17%
14,[O-][n+]1cccc(/C(Cl)=N/OC[C@@H](O)CN2CCCCC2)c1,-0.0545%
15,CC(=O)OC1CCCCC1C(C)(C)C (stereo not given),-2.28%
16,Nc1nnnn1-c1ccccc1,-4%
17,Nc1nc(-c2ccccc2)c(Br)c(=O)[nH]1,0.886%
18,CCCCCc1cccc(=O)o1,6.29%
19,CCC(=O)Oc1ccc2c(c1)CC[C@@H]1[C@@H]2CC[C@@]2(C)[C@H]1C[C@@H](OC(=O)CC)[C@@H]2OC(=O)CC,2.15%
20,CC1=C(O)C(=O)C(C)O1 (stereo not given),1.91% [at 81.1 µM]

row,Compound,"activity change, negative = cytotoxicity"
1,Cc1c(NC(=O)c2cccnc2)c(=O)n(-c2ccccc2)n1C,4.88%
2,CC(C)Nc1ccccc1,1.73%
3,CCC(=O)CC,1.03%
4,OC1(c2ccc(Cl)cc2)CCNCC1,-1.92%
5,Cc1ccc(C)c([N+](=O)[O-])c1,0.12%
6,O=C[O][Al]([O]C=O)[O]C=O,11.4%
7,c1ccc(B(c2ccccc2)c2ccccc2)cc1,14.5%
8,CC1(C)O[C@H]2CC(=O)OC[C@]23[C@H]2CC[C@@]4(C)[C@H](c5ccoc5)OC(=O)[C@H]5O[C@]54[C@]2(C)C(=O)C[C@@H]13,0.933%
9,CCCCCCCCCCOC(C)=O,-15.3%
10,CSc1cnccn1,1.31%
11,COC(C)(OC)OC,10.4%
12,COC(=O)c1cc(Cl)cc(Cl)c1,20%
13,CN(C)C(C)(C)CO,-8.83%
14,CCCCOC(=O)[C@H](C)O,1.11%
15,c1ccc(-c2nn[nH]n2)cc1,6.11%
16,CCCCCCCCCCCCCCCCCCOCCO,0.806% [at 29.1 µM]
17,CC(=O)OC(C)=O,4.41% [at 81.1 µM]
18,Cc1cccc(Cl)c1,6.31%
19,CC(=O)N[C@@H](CO)C(=O)N[C@@H](CC(=O)O)C(=O)N[C@@H](CCCCN)C(=O)N1CCC[C@H]1C(=O)O (Ac-SDKP-OH),-6.45%
20,COC(=O)CCCCC(=O)O,6.03%
